# Screening data from PubChem.
# Epigenetic derep – Quantitative High-Throughput Screen for Regulators of Epigenetic Control. AID 1865, 2009. Potency, µM (doses to about 53.9 µM), actives largely listed as activators. murine LDR cells, GFP reporter derepression, 30 h. 280,000 tested, 0.2% active; further: nearly all actives have a fitted effect of over 60% in size
#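 Reporter derepression read as number of fluorescent GFP-positive objects, 20-120 um in size, counted by laser-scanning cytometer. Mouse LDR line with an epigenetically silenced CMV-GFP locus; compound incubation 30 h, 37 C.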
# VP16 counter – VP16 counterscreen qHTS for inhibitors of ROR gamma transcriptional activity; Drosophila S2 Gal4-VP16 UAS-luciferase, luminescence, 20 h; Potency, µM (top dose mostly 53.6 µM), usual class: inhibitors; 310,000 tested, 3.5% active;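 further: Gal4-VP16 expression switched on by copper sulfate through the metallothionein promoter; nearly all actives have a fitted effect of over 50% in size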
# RORg inh – qHTS for inhibitors of ROR gamma transcriptional activity; Nuclear receptor ROR-gamma (Mus musculus), P51450; Drosophila S2 Gal4-RORgamma UAS-luciferase reporter, 20 h; Potency, µM (doses to about 53.6 µM), actives largely listed as inhibitors; 310,000 tested, 5.4% active; AID 2551, 2010; further: nearly all actives have a fitted effect of over 60% in size
# Target sequence (P51450 whole entry, looked up, the tested form may be a part): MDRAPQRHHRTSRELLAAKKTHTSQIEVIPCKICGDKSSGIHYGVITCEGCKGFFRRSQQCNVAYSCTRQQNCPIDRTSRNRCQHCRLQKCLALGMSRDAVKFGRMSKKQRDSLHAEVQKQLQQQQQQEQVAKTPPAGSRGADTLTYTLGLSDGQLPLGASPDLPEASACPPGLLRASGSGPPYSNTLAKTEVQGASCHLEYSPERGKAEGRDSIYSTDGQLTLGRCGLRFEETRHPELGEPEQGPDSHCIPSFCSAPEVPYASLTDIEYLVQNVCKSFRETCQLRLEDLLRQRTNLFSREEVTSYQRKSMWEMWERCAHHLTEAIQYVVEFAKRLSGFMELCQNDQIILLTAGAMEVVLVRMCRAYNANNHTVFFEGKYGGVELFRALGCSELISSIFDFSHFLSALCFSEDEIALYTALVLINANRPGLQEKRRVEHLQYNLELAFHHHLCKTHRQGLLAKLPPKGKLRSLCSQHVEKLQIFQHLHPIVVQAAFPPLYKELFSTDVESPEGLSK
#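 A Gal4/UAS one-hybrid system in insect cells: metallothionein-promoter Gal4–ROR gamma fusion plus Photinus luciferase reporter. Copper sulfate 700 uM final, 20 hr ambient incubation, luminescent detection after 10 min with reagent.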
# Sfp PPTase inh – qHTS Assay for Inhibitors of Bacillus subtilis Sfp phosphopantetheinyl transferase (PPTase); 4'-phosphopantetheinyl transferase ffp (Bacillus subtilis), Q9F4F7; Biochemical Sfp PPTase activity, qHTS; Potency, µM, actives largely listed as inhibitors; 310,000 tested, 3.5% active; AID 1490, 2009;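 further: the enzyme is Sfp with the accession as filed and its product quenches rhodamine fluorescence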
#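 Fluorescence-quenching assay: 15 nM Sfp-PPTase preincubated 15 min at room temperature with compound, then 5 uM rhodamine-CoA and 12.5 uM BHQ-2-labelled YbbR peptide added. Fluorescence (ex 525/em 598 nm) read at start and after 30 min; difference gives rate.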
# ClpP mod – qHTS Assay for Activators of ClpP; Potency, µM (titrated, usually from 57.5 µM); 340,000 tested, 1.9% active; purified B. subtilis ClpP, FRET peptide cleavage, 20 min; ATP-dependent Clp protease proteolytic subunit (Bacillus subtilis (strain 168)), P80244; active means well fitted falling curve with a large enough effect; inconclusive means small, poorly fitted or top-dose-only effect; inactive means no such curve, though single readings can be large or run the other way; further: the source files actives as falling curves though it sought activators and does not explain the sign; nearly all actives have a fitted effect of over 65% in size
# Target sequence (P80244 whole entry, looked up): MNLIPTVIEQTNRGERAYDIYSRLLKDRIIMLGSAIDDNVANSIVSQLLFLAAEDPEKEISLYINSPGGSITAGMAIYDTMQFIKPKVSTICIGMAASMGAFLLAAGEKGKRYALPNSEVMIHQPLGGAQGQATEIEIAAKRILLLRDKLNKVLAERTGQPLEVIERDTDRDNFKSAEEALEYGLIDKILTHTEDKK
#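 Buffer: 100 mM Tris/HCl pH8, 100 mM KCl, 0.05% low protease BSA, 2.5% glycerol, 0.01% Tween-20. ClpP 10 microg/mL final; 20 min RT; delta FRET normalized to ADEP and DMSO controls.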
# PINK1 expr mod – A Quantitative High throughput Screen to Identify Chemical Modulators of PINK1 Expression. PINK1 immunofluorescence, high-content cytometry, 24 h. Potency, µM (doses to about 76.6 µM), most hits filed as activators. 410,000 tested, 0.2% active; active means well fitted activation curve with a large enough effect; inconclusive means small, poorly fitted or top-dose-only effect; cell line not stated here; further: nearly all actives have a fitted effect of over 65% in size
#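 Readout is PINK1 immunofluorescence, quantified alongside mitochondrial, cell and nuclear markers by laser-scanning microplate cytometry. Cells from a stable line were exposed to compound titrations (5 concentrations) for 24 hours, with CCCP controls.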
# Hits are given with their value; - = inactive; ? = inconclusive; . = no result given. This is a sample that favours compounds with a hit; in the whole collection about 8.1% have one here. Unless noted, the call rests on the fitted dose curve; in most records, active means well fitted curve in the direction sought with a large enough effect; inconclusive means small, poorly fitted or top-dose-only effect, or another doubt; inactive means no such curve, though single readings can be large; an effect the other way counts as inactive or inconclusive.
SMILES,Epigenetic derep,VP16 counter,RORg inh,Sfp PPTase inh,ClpP mod,PINK1 expr mod
O=C(O)c1ccc(NC(=S)NC(=O)c2ccc3ccccc3c2)cc1,.,-,?,-,-,-
Cn1c(=S)n(/N=C/c2ccc3c(c2)OCO3)c2ccccc21,-,-,11µM,-,-,-
Cc1c(NC(=O)COC(=O)c2cc(-c3ccc(-c4ccccc4)cc3)nc3ccccc23)c(=O)n(-c2ccccc2)n1C,-,-,-,50µM,10µM,-
CC(=O)N1c2ccc(S(=O)(=O)N3CCCC3C(=O)NCc3ccccc3Cl)cc2CC1C (stereo not drawn),.,-,6.31µM,-,-,-
CCc1ccc(NC(=S)Nc2cccc(OC)c2)cc1,-,?,7.94µM,-,-,-
COc1ccc(C(=O)Nc2nnc(C(C)C)s2)cc1OC,-,.,.,.,-,-
CCOc1ccccc1C(=O)NC1(C(F)(F)F)C(=O)Nc2c1c(=O)[nH]c(=O)n2-c1ccccc1 (stereo not drawn),-,.,.,.,-,-
COc1cc(/C=N/O)cc(Br)c1OCc1ccc(Cl)cc1,-,?,5.6µM,-,-,-
CCn1ncc(NC(=S)Nc2ccc(OC)c(OC)c2)c1C(N)=O,?,-,-,31.6µM,.,-
Cc1cccc(OCCSc2nc3ccccc3n2CC(=O)N2CCOCC2)c1C,-,.,.,.,-,-
O=C(c1noc2c1CCc1ccccc1-2)N1CCc2ccccc2C1,-,-,-,1µM,.,.
CCc1ccc(NC(=S)NC2CC3CCCC(C2)N3Cc2ccccc2)cc1 (stereo not drawn),-,4.47µM,7.08µM,?,-,?
COc1ccc(CNC(=O)CCc2c(C)c3cc4c(C)c(C)oc4cc3oc2=O)cc1,-,.,.,.,?,-
COc1ccccc1CNc1ccnc(-c2ccccc2OC)n1,.,-,-,79µM,.,-
COc1ccc(-n2c(-c3ccccc3F)nc3c(cnn3-c3ccc(C)cc3)c2=O)cc1,-,.,.,.,25.1µM,-
Cc1ccc(-c2nnc(-c3cccnc3)o2)cc1,.,-,-,-,-,-
COc1cccc(C(=O)Nc2nc3ccccc3[nH]2)c1,-,10µM,4µM,-,-,-
CC12CC3CC(C)(C1)CC(C(=O)N1CCCC1)(C3)C2,.,-,-,-,.,-
COc1ccc(-c2sc(Nc3ccccc3)n[n+]2-c2ccc(F)cc2)c(OC)c1OC,.,-,-,-,-,-
Cc1cccc(-c2n[nH]c(=S)n2/N=C/c2ccc(C)o2)c1,-,11.2µM,?,?,-,-
O=C(Cn1nnc(-c2ccccc2NC(=O)c2ccccc2F)n1)NCc1ccco1,-,-,-,-,-,-
Cc1ccc(C2=NC3(CCCC3)NC2=S)cc1,-,7.9µM,2.5µM,-,.,-
COc1cccc(-n2c(=O)c3sc4ccccc4c3n(CC(=O)Nc3ccc(F)cc3F)c2=O)c1,?,.,.,.,-,-
N#Cc1ccccc1NC(=O)C(=O)NCC(c1cccnc1)N1CCN(c2ccccc2)CC1 (stereo not drawn),-,.,.,.,-,-
CCCCc1nc2sc3c(SCCN(C)C)ncnc3c2c2c1CCC2,-,-,-,?,.,-
SMILES,Epigenetic derep,VP16 counter,RORg inh,Sfp PPTase inh,ClpP mod,PINK1 expr mod
CCOC(=O)c1ccc(NC(=O)CS(=O)(=O)Cc2nc(-c3ccc(C)cc3)oc2C)cc1,-,.,.,.,-,-
CCc1nnc(NC(=O)CSc2ncc(-c3ccccc3)n2C)s1,-,?,11µM,-,-,-
Cc1ccc(NC(=O)c2cc(N3C(=O)C=CC3=O)ccc2N2CCOCC2)cc1,-,7.94µM,7.08µM,4.47µM,.,-
O=C(CCCN1C(=O)/C(=C/c2ccccc2Cl)SC1=S)NCCCN1CCOCC1,.,13µM,5µM,-,-,-
CCc1ccc(OCC(=O)NC2CCCCC2)c(Br)c1,.,3.98µM,2.82µM,-,-,-
Cc1ccc(Nc2nc(-c3ccncc3)nc3ccccc23)cc1,-,-,-,-,.,-
CCOC(=O)C1=C(C)NC(SCC(=O)O)=C(C#N)C1c1ccco1 (stereo not drawn),-,-,-,-,-,-
COc1ccc(Cn2nnnc2C(C(C)C)N2CCN(c3ccccc3OC)CC2)cc1 (stereo not drawn),-,-,-,-,-,-
CCOc1ccc2ncc3c(-c4ccc(C)cc4)nn(-c4cccc(F)c4)c3c2c1,-,.,.,.,-,-
Cc1ccc(-c2cnc3cc(C)nn3c2)cc1,-,13µM,11µM,-,.,-
Cc1ccc(NC(=O)CSc2nnc(/N=C/N(C)C)s2)cc1,-,-,18µM,-,-,-
CC(C)Oc1ccc(C(=O)NC(=S)Nc2ccc(CN3CCOCC3)cc2)cc1,-,13µM,7.1µM,-,.,-
CCOc1ccc(/C=C2/SC(=O)NC2=S)cc1,-,?,11µM,-,-,-
N#CC1=C(N)Oc2cc(O)ccc2C1c1cccs1 (stereo not drawn),-,-,?,?,-,-
Cc1nc(N2CCOCC2)c2c(C(=O)N(C)c3ccccc3)c(C)oc2n1,-,.,.,.,-,-
Cc1cccc(N2CCN(CCNC(=O)Nc3ccc(Cl)cc3)CC2)c1C,-,.,.,.,-,-
Cc1c(C)c2c(c(C)c1OC(=O)CCC(=O)O)CC[C@@](C)(CCC[C@H](C)CCC[C@H](C)CCCC(C)C)O2,.,-,-,-,.,.
COc1ccc(Nc2cc(C)nc3nc(C)nn23)cc1Cl,-,-,-,-,-,-
Cc1c(NC(=O)c2cc(-c3ccccc3)nc3ccccc23)c(=O)n(-c2ccccc2)n1C,.,.,.,.,-,-
C/C=C\C=C\C(=O)N1CC2(CC(c3cccc(NC(=O)CC)c3)=NO2)C[C@H]1C(N)=O (stereo partly drawn),-,-,-,35µM,-,-
CCCOc1ccc(-c2cn3ccccc3n2)cc1,-,?,4.47µM,-,-,-
Cc1ccc(NCc2nc3ccccc3n2C)c(C)c1,.,10µM,13µM,-,-,-
CCOc1ccccc1-n1nnc(S(=O)(=O)c2ccc(C)cc2)c1N,-,.,.,.,-,-
O=C(Nc1ccc(-c2nc3ccccc3[nH]2)cc1)C1CCCO1 (stereo not drawn),-,7.1µM,-,-,?,-
CN(C)CCNC(=O)c1ccc2c(c1)NC(=O)C(CS(=O)(=O)Cc1cccc(Br)c1)N2 (stereo not drawn),-,.,.,.,32µM,-
O=C(Cn1c(-c2cccs2)cc2ccccc21)NCCCN1CCN(c2cccc(Cl)c2)CC1,-,.,.,.,25µM,-
Cc1nn(C)c(C)c1CN(Cc1nc(-c2cc(F)ccc2F)oc1C)C1CC1,-,-,28µM,-,.,-
Cc1ccc(SCc2cn3cccnc3n2)cc1,-,-,-,-,-,-
O=C(C1CCN(c2nc3ccccc3[nH]2)CC1)N1CCN(c2ccccc2)CC1,-,.,.,.,-,-
O=c1c(-c2ccc(Cl)cc2)c(C(F)(F)F)oc2c(CN3CCCCC3)c(O)ccc12,-,.,.,.,-,-
